Source: PubChem BioAssay (Tox21)
Records with an inconclusive call do not appear. Entries that show only a call come without a potency. Activity calls are given as the source filed them. Calls come from the whole dose curve.

Assay: qHTS assay to identify small molecule antagonists of the estrogen receptor alpha (ER-alpha) signaling pathway using the BG1 cell line (AID 743080);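 note: BG1 cells stimulated with 17beta-estradiol alongside compound; nearly all actives have a fitted effect of over 25% in size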
Conditions: BG1Luc4E2 ERE-luciferase antagonist mode, luminescence; series mostly up to 70.3 µM
Description: National Center for Advancing Translational Sciences [NCATS]
NIH Chemical Genomics Center [NCGC]
U.S. Environmental Protection Agency [EPA]
National Institutes of Environmental Health Sciences [NIEHS]
National Toxicology Program [NTP]
U.S. Food and Drug Administration [FDA]
Estrogen receptor (ER), a nuclear hormone receptor, plays an important role in development, metabolic homeostasis and reproduction. Endocrine disrupting chemicals (EDCs) and their interactions with steroid hormone receptors like ER causes disruption of normal endocrine function. Therefore, it is important to understand the effect of environmental chemicals on the ER signaling pathway. To identify ER antagonists, BG1-Luc-4E2 cell line (provided by Dr. Michael Denison from University of California) has been used to screen the Tox21 10K compound library. BG1Luc4E2 cell line endogenously expresses full-length ER-alpha and is stably transfected with a plasmid containing four estrogen responsive elements (ERE) upstream of a luciferase reporter gene.
Tox21 Assay Protocol Summary:
BG1-Luc-4E2 cells were cultured in phenol red free assay medium containing 10% charcoal stripped FBS for 5 days before the assay was performed. The cells were dispensed at 4,000 cells/4 uL of assay medium per well into white wall/solid-bottom 1536-well plates using a Multidrop Combi (ThermoFisher Scientific, Waltham, MA) dispenser. The assay plates were incubated at a 37C and 5% CO2 for 24 h, and then 23 nL of compounds dissolved in DMSO, positive controls or DMSO only was transferred to the assay plate using a Pintool station (Kalypsys, San Diego, CA), followed by addition of 1 uL of 17beta-estradiol in assay medium using a Flying Reagent Dispenser (Aurora Discovery, San Diego, CA). After the plates were incubated at 37 C and 5% CO2 for 21.5 h, 1 uL of CellTiter-Fluor reagent (Promega, Madison, WI) of measuring cytotoxicity was added using Flying Reagent Dispenser (FRD) to each well. The assay plates were incubated at 37 C and 5% CO2 for additional 30 min and the fluorescence intensity was quantified by a ViewLux plate reader (PerkinElmer, Shelton, CT). For measuring luciferase reporter gene activity, 4 uL of ONE-Glo reagent (Promega) was added to each plate using an FRD and luminescence was quantified by a ViewLux plate reader after 30 min incubation at room temperature.

Q: For `Clc1cc(Cl)c(Cl)c(Cl)c1Cl`, which Potency is on record?
A: inactive

Q: Which Potency does the source give for `O=CN1CCCCC1` here?
A: inactive

Q: For `CCN1CCN(C(=O)N[C@@H](C(=O)N[C@@H]2C(=O)N3C(C(=O)O)=C(CSc4nnnn4C)CS[C@H]23)c2ccc(O)cc2)C(=O)C1=O`, which Potency is on record?
A: inactive

Q: With `C[C@@H]1CC[C@@]2(OC1)O[C@H]1C[C@H]3[C@@H]4CC[C@H]5C[C@@H](O)CC[C@]5(C)[C@H]4CC(=O)[C@]3(C)[C@H]1[C@@H]2C` as the compound, how does the Potency read?
A: inactive

Q: For `COCCCOc1cc(C[C@@H](C[C@H](N)[C@@H](O)C[C@H](C(=O)NCC(C)(C)C(N)=O)C(C)C)C(C)C)ccc1OC`, which Potency is on record?
A: inactive

Q: For `N#CC1(N)CCCCC1`, which Potency is on record?
A: inactive

Q: With `CCCCCCCC(=O)N(C)C` as the compound, how does the Potency read?
A: inactive

Q: For `CN1CCN(C(=O)C2CCCCC2)CC1`, which Potency is on record?
A: inactive

Q: With `C=CC(=O)OCC[N+](C)(C)C` as the compound, how does the Potency read?
A: inactive

Q: With `CCCC(=O)CC` as the compound, how does the Potency read?
A: inactive

Q: Which Potency does the source give for `CC/C=C\CCCCCCCCCCOC(C)=O` here?
A: inactive

Q: With `C=COCCCCO` as the compound, how does the Potency read?
A: inactive

Q: With `CC(=O)SCC(CC(=O)c1ccc(C)cc1)C(=O)O` (stereo not given) as the compound, how does the Potency read?
A: inactive

Q: Which Potency does the source give for `CCCCC(CC)CCC(CC(C)C)OS(=O)(=O)O` (stereo not given) here?
A: inactive

Q: Which Potency does the source give for `O=P(O)(O)C(O)(Cc1cccnc1)P(=O)(O)O` here?
A: inactive

Q: Which Potency does the source give for `CCNC(=O)C(C)OC(=O)Nc1ccccc1` (stereo not given) here?
A: inactive

Q: For `CCCCN1C(=O)c2ccccc2C1=O`, which Potency is on record?
A: inactive

Q: For `Nc1cc(S(=O)(=O)O)ccc1O`, which Potency is on record?
A: inactive

Q: With `CCCc1ccc(O)c(OC)c1` as the compound, how does the Potency read?
A: inactive

Q: For `Cc1cc(O)c(Cl)cc1C`, which Potency is on record?
A: inactive

Q: Which Potency does the source give for `O=S(=O)(O)c1ccc(Cl)cc1` here?
A: inactive

Q: Which Potency does the source give for `OCCC(F)(F)C(F)(F)C(F)(F)C(F)(F)C(F)(F)C(F)(F)F` here?
A: inactive

Q: Which Potency does the source give for `Cc1nc2ccc(Cl)cc2[nH]1` here?
A: inactive

Q: Which Potency does the source give for `N=C(N)N1CCc2ccccc2C1` here?
A: inactive

Q: Which Potency does the source give for `CC(C)c1cc(C(C)C)cc(C(C)C)c1` here?
A: inactive

Q: With `CCOC(=O)CC(C(C)=O)C(C)=O` as the compound, how does the Potency read?
A: inactive

Q: For `COc1cnc(NS(=O)(=O)c2ccc(N)cc2)nc1`, which Potency is on record?
A: inactive

Q: With `CC(C)(O)c1ccc(C(C)(C)O)cc1` as the compound, how does the Potency read?
A: inactive

Q: With `Nc1nc(Cl)cc(Cl)n1` as the compound, how does the Potency read?
A: inactive

Q: Which Potency does the source give for `CCCCCCC(O)CO` (stereo not given) here?
A: inactive

Q: With `COC(=O)c1c(C)cc(O)c(C)c1O` as the compound, how does the Potency read?
A: inactive

Q: With `CCOC(=O)[C@H](CCc1ccccc1)N[C@H]1CS[C@H](c2cccs2)CN(CC(=O)O)C1=O` as the compound, how does the Potency read?
A: inactive

Q: With `N#Cc1ccccc1C#N` as the compound, how does the Potency read?
A: inactive

Q: Which Potency does the source give for `CCN(CC)CC` here?
A: inactive

Q: Which Potency does the source give for `N[C@H]1C(O)O[C@H](CO)[C@@H](O)[C@@H]1O` (stereo not given in full) here?
A: inactive

Q: Which Potency does the source give for `O=S(=O)(O)CC(O)CCl` (stereo not given) here?
A: inactive

Q: Which Potency does the source give for `Cc1ccc(N)nc1` here?
A: inactive

Q: For `CN(C)CCc1c[nH]c2ccc(CS(=O)(=O)N3CCCC3)cc12`, which Potency is on record?
A: inactive

Q: Which Potency does the source give for `O=C(O)Cc1c(Cl)ccc(Cl)c1Cl` here?
A: inactive

Q: Which Potency does the source give for `O=Cc1ccc(C(=O)O)cc1` here?
A: inactive
